Results taken from PubChem BioAssay (NCI).
The panel holds about 83,000 compounds, 20% with a hit somewhere; the sample as a whole holds those more often.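 48-hour exposure, single concentration, 96-well plates; percent growth endpoint where 0 means no net growth. Active: below 10.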 Active and inactive are the calls of the source.

Legend:
Experiment in all cases: NCI-60 one-dose screen, 48 h (100 = growth as untreated, 0 = no growth, -100 = all killed)
Conditions in all cases: 10 µM unless noted
[1] = system: DU-145 prostate
[2] = system: K-562 leukemia
[3] = system: MALME-3M melanoma
[4] = system: MDA-MB-231 breast
[5] = system: RXF 393 renal
[6] = system: SF-268 CNS
[7] = system: SF-295 CNS
[8] = system: UACC-257 melanoma
[9] = system: M14 melanoma
[10] = system: HCT-15 colon
[11] = system: HT29 colon
[12] = system: SNB-75 CNS
[13] = system: SNB-19 CNS
[14] = system: U251 CNS
[15] = system: PC-3 prostate
[16] = system: SK-MEL-5 melanoma
[17] = system: UACC-62 melanoma
[18] = system: LOX IMVI melanoma
[19] = system: SK-MEL-28 melanoma
[20] = system: SF-539 CNS

Measured: growth

COC(=O)[C@H](Cc1cn(C)cn1)NC(=O)[C@@H](NC(=O)Nc1cc(C(F)(F)F)cc(C(F)(F)F)c1)C(C)C
active: [1] -97.1% [100 µM] | [2] -53.5% [100 µM] | [3] -90.5% [100 µM] | [4] -90.2% [100 µM] | [5] -83.3% [100 µM] | [6] -89.4% [100 µM] | [7] -91% [100 µM] | [8] -95.9% [100 µM] | [9] -92.8% [100 µM] | [10] -87.6% [100 µM] | [11] -81.4% [100 µM] | [12] -99.8% [100 µM] | [13] -90.3% [100 µM] | [14] -95.3% [100 µM] | [15] -89.6% [100 µM] | [16] -95.4% [100 µM] | [17] -93.1% [100 µM] | [18] -79.5% [100 µM] | [19] -96.5% [100 µM]

CCCCCc1c(C)[nH]c(/C=C2\N=C(c3ccc[nH]3)C=C2OCc2ccccc2)c1C
active: [1] -100% [100 µM] | [2] -26.2% [100 µM] | [3] -86.9% [100 µM] | [4] -86.4% [100 µM] | [5] -48.8% [100 µM] | [6] -70.9% [100 µM] | [20] -69.8% [100 µM] | [8] -87.7% [100 µM] | [9] -81.4% [100 µM] | [10] -60% [100 µM] | [11] -80.9% [100 µM] | [12] -78.1% [100 µM] | [13] -92.8% [100 µM] | [14] -93.7% [100 µM] | [15] -69.5% [100 µM] | [16] -66.9% [100 µM] | [17] -92.7% [100 µM] | [18] -62.6% [100 µM] | [19] -89.8% [100 µM]

Cc1nn(-c2nc3ccccc3s2)c(C)c1Oc1ccccc1O
inactive: [1] 68.2% | [2] 31.8% | [3] 76.9% | [4] 70.8% | [6] 60.5% | [7] 58.8% | [20] 60.9% | [8] 104% | [9] 63.7% | [10] 29.4% | [11] 50.1% | [12] 78.7% | [13] 80% | [14] 33.9% | [15] 67% | [16] 54.6% | [17] 39% | [18] 30.1% | [19] 22.1%

COc1ccc(NC(=O)c2ccccc2-c2ccccc2)c(C(N)=O)c1
inactive: [1] 29.6% | [2] 14.2% | [3] 34.3% | [4] 54.1% | [6] 49.5% | [7] 17.4% | [8] 49.7% | [9] 18.2% | [10] 32.8% | [11] 11.4% | [13] 39.8% | [14] 45.9% | [15] 32.8% | [16] 29.7% | [17] 55.7% | [18] 36.9% | [19] 59.7%
active: [20] -1.25% | [12] -10.7%

NS(=O)(=O)c1ccc(-n2nc(-c3ccc(Br)cc3)ccc2=O)cc1
inactive: [1] 12.4% [100 µM] | [2] 40.1% [100 µM] | [3] 55.1% [100 µM] | [4] 34.2% [100 µM] | [5] 40.9% [100 µM] | [6] 66.8% [100 µM] | [20] 67% [100 µM] | [8] 106% [100 µM] | [9] 62.4% [100 µM] | [10] 43% [100 µM] | [11] 63.9% [100 µM] | [13] 36.5% [100 µM] | [14] 11.2% [100 µM] | [15] 78.2% [100 µM] | [16] 65.1% [100 µM] | [17] 53.6% [100 µM] | [18] 68.1% [100 µM] | [19] 80.9% [100 µM]
active: [12] 8.35% [100 µM]

CCOc1cc(CCNS(=O)(=O)c2ccc(C)cc2)c(C(C)=O)cc1OCC
inactive: [1] 76.1% [100 µM] | [2] 41.3% [100 µM] | [3] 98.3% [100 µM] | [4] 78.5% [100 µM] | [5] 87% [100 µM] | [6] 79.9% [100 µM] | [20] 101% [100 µM] | [8] 77.8% [100 µM] | [9] 79.9% [100 µM] | [10] 83.3% [100 µM] | [11] 79.7% [100 µM] | [12] 93.3% [100 µM] | [13] 87.3% [100 µM] | [14] 86.4% [100 µM] | [15] 33.5% [100 µM] | [16] 66.1% [100 µM] | [17] 59% [100 µM] | [18] 87.1% [100 µM] | [19] 108% [100 µM]

O=C(c1ccc(N2CCOCC2)cc1[N+](=O)[O-])N1CCOCC1
active: [7] -38.9%
inactive: [1] 114% | [2] 159% | [3] 103% | [4] 134% | [6] 110% | [20] 107% | [8] 43.9% | [9] 107% | [10] 96.2% | [11] 90.5% | [12] 31.8% | [13] 96.9% | [14] 105% | [15] 93.6% | [16] 136% | [17] 97% | [18] 98.3% | [19] 96.9%
